Results on one compound are retold here after ChEMBL document CHEMBL2218924, “A broad activity screen in support of a chemogenomic map for kinase signalling research and drug discovery” (Biochem J, 2013).

Experiment [1] concerns the target T1, Ephrin type-A receptor 3 (Homo sapiens) (UniProt P29320).
T1 sequence (whole entry): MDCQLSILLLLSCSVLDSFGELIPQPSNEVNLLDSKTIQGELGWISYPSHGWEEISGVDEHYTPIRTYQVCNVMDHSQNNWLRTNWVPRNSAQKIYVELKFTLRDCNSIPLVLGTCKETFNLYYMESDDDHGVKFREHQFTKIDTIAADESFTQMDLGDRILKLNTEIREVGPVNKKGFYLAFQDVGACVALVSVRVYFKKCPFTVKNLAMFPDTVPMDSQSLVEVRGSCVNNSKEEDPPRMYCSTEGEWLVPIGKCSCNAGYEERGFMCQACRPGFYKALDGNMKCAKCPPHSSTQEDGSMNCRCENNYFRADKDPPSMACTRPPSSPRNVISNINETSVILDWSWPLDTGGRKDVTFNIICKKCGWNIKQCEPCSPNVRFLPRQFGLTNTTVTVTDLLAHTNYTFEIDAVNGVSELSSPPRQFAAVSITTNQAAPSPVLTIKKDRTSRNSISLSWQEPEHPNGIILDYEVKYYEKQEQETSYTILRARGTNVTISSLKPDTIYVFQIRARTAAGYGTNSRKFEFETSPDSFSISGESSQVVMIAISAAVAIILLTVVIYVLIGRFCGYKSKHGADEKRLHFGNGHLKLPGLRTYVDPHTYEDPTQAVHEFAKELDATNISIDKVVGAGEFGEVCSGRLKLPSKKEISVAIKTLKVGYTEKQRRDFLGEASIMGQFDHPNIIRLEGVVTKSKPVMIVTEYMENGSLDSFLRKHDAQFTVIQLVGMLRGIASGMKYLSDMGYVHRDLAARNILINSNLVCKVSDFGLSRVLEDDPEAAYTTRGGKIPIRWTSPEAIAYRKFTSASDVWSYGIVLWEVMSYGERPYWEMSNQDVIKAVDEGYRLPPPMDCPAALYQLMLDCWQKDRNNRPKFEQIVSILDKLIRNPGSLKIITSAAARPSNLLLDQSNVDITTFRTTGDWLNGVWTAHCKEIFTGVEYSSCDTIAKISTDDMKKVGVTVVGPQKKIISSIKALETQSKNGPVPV
As to conditions: at 10 µM; call rule not given here.

In experiment [2] the target is Ephrin type-A receptor 7 (Homo sapiens) (UniProt Q15375). The following applies: at 1 µM.
Sequence of Ephrin type-A receptor 7 (Homo sapiens) (Q15375 28-998 limits assumed): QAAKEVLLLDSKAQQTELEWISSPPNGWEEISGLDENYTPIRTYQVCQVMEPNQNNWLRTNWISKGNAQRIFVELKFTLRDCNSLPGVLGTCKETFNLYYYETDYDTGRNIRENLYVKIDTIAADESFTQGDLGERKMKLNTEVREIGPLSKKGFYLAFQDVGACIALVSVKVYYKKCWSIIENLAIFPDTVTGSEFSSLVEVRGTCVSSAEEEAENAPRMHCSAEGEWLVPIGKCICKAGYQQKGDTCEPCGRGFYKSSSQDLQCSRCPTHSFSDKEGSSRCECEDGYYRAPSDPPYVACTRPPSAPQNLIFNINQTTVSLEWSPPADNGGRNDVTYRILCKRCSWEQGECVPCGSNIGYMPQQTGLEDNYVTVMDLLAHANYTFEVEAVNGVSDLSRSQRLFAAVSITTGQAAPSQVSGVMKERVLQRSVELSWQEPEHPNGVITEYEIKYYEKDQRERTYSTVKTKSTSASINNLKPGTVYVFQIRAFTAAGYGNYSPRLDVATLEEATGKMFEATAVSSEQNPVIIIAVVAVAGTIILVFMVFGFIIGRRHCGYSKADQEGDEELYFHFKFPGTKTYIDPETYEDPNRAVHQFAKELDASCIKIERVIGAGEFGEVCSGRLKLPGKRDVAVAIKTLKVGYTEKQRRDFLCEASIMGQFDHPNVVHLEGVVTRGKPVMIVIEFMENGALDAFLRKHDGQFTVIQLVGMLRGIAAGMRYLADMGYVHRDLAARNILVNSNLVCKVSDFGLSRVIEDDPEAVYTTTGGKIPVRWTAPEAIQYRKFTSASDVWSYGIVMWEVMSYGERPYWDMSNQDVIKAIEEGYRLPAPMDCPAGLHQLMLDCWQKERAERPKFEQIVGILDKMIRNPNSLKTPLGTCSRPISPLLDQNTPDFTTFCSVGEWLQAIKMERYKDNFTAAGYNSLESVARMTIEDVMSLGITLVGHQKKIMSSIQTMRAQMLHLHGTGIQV
Experiment [3] shares this target. The following applies: at 10 µM.
Experiment [4] addresses T2, Ephrin type-A receptor 8 (Homo sapiens) (UniProt P29322).
T2 sequence (whole entry): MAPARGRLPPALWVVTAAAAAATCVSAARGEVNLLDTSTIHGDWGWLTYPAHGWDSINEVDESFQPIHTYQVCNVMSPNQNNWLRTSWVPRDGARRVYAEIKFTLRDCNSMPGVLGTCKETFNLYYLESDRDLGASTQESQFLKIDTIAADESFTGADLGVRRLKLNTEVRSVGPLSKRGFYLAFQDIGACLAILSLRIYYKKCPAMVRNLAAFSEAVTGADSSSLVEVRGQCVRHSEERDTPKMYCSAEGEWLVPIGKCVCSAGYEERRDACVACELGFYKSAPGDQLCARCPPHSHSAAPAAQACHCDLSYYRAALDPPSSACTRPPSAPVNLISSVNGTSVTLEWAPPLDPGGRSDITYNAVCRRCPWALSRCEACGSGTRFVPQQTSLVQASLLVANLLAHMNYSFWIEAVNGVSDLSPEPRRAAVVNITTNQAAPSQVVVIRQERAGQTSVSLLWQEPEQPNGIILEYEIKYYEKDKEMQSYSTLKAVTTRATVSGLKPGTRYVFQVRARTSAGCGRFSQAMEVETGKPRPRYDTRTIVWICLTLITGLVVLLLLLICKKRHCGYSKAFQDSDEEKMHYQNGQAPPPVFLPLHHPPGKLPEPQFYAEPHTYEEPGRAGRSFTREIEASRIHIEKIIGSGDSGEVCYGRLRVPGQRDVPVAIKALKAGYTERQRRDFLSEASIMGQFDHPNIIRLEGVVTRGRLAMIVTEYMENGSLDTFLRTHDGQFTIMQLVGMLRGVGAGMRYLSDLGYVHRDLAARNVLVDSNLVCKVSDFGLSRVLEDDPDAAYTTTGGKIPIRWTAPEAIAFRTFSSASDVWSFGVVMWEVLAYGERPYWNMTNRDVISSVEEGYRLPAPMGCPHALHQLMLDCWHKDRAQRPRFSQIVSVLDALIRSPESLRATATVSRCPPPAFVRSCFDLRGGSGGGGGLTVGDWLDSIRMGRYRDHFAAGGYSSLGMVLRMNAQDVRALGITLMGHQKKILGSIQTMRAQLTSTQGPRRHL
The following applies: at 1 µM.

In experiment [5] the target is T2, Ephrin type-A receptor 8 (Homo sapiens). As to conditions: at 10 µM.
The target of experiment [6] is T3, Ephrin type-B receptor 1 (Homo sapiens) (UniProt P54762).
T3 sequence (whole entry): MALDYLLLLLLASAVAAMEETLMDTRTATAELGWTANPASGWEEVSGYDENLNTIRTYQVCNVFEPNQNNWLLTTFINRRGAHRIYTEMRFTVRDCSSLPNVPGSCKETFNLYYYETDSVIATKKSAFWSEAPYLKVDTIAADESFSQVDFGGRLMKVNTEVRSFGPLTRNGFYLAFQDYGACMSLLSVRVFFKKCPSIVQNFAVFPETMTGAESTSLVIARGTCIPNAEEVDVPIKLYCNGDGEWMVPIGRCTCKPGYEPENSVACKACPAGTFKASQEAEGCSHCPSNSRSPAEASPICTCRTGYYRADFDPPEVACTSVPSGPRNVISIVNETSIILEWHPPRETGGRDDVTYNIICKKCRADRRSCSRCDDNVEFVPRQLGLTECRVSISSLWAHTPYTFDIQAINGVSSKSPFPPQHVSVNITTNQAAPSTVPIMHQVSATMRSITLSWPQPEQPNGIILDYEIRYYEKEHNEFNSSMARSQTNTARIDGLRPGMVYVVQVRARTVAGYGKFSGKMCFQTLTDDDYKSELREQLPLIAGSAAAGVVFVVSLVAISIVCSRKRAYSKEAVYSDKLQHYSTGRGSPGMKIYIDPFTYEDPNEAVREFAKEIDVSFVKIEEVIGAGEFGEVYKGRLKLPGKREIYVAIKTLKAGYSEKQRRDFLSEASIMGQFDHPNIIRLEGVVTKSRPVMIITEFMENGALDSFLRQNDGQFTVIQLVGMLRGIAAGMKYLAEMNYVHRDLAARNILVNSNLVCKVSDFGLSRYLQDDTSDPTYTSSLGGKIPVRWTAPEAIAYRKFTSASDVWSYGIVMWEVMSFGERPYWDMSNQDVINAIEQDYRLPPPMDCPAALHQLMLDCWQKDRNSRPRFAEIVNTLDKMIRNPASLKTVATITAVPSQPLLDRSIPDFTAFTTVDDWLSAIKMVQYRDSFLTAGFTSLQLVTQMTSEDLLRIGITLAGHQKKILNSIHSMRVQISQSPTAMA
The following applies: at 1 µM.

The target in experiment [7] is T3, Ephrin type-B receptor 1 (Homo sapiens). The following applies: at 10 µM.
The target of experiment [8] is T4, Ephrin type-B receptor 2 (Homo sapiens) (UniProt P29323).
T4 sequence (whole entry): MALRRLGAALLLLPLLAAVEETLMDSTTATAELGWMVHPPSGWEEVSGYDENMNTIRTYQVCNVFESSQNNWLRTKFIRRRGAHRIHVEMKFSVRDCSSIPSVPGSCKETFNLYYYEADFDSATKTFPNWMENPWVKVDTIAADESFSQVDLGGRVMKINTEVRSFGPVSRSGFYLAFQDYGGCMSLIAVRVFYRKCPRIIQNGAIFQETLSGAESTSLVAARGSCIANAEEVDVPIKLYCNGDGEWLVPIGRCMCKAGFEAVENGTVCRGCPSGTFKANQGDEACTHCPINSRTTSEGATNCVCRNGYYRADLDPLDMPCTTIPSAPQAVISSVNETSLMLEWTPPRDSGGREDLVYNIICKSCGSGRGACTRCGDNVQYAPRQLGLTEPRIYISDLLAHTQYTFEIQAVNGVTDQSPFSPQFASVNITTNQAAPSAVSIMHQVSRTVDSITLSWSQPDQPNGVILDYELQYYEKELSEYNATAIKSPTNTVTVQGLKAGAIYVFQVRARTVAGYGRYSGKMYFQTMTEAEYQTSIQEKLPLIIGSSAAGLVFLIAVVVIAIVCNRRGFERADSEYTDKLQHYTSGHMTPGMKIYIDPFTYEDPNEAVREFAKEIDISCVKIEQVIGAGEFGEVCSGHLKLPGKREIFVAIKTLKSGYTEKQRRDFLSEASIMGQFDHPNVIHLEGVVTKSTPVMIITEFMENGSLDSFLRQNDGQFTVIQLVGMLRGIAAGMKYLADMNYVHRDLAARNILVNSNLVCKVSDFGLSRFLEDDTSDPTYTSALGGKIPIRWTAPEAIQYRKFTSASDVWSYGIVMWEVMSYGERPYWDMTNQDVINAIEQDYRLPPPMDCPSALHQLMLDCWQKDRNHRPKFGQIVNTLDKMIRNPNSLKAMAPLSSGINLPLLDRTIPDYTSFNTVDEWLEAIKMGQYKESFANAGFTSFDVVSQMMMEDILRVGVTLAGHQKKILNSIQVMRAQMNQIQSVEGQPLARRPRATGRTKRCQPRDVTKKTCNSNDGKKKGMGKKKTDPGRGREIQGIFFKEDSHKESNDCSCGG
As to conditions: at 10 µM.

The target of experiment [9] is T5, Ephrin type-B receptor 3 (Homo sapiens) (UniProt P54753).
T5 sequence (whole entry): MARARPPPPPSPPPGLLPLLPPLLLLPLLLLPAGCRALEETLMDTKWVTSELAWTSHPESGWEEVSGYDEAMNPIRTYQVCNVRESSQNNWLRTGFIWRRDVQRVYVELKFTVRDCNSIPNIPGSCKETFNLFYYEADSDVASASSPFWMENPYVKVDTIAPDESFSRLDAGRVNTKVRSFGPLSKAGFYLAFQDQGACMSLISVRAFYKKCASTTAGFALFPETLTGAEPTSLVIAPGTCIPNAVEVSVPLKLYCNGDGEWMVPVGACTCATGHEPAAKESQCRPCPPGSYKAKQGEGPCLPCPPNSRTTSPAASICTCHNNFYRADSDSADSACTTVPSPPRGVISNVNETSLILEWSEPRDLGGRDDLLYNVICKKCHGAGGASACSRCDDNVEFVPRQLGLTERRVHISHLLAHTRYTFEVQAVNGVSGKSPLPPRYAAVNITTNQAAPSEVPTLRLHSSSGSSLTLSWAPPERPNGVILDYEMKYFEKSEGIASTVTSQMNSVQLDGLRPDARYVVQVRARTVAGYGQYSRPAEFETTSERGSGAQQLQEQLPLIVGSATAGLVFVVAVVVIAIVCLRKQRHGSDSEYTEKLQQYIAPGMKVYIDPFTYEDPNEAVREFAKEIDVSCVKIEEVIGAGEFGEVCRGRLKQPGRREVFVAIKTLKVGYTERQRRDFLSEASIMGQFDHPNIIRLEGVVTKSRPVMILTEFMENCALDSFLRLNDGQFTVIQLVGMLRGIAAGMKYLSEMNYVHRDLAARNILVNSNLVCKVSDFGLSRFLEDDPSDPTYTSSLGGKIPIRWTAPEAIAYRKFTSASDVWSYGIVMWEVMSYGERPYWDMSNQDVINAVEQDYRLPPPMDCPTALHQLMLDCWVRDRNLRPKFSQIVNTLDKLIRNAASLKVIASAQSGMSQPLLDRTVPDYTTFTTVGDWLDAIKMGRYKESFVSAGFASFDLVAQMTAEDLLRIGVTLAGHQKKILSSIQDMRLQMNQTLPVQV
As to conditions: at 1 µM.

Experiment [10] addresses T5, Ephrin type-B receptor 3 (Homo sapiens). As to conditions: at 10 µM.
For experiment [11], the target named is Receptor tyrosine-protein kinase erbB-4 (Homo sapiens) (UniProt Q15303). As to conditions: at 1 µM.
Sequence of Receptor tyrosine-protein kinase erbB-4 (Homo sapiens) (Q15303 whole entry): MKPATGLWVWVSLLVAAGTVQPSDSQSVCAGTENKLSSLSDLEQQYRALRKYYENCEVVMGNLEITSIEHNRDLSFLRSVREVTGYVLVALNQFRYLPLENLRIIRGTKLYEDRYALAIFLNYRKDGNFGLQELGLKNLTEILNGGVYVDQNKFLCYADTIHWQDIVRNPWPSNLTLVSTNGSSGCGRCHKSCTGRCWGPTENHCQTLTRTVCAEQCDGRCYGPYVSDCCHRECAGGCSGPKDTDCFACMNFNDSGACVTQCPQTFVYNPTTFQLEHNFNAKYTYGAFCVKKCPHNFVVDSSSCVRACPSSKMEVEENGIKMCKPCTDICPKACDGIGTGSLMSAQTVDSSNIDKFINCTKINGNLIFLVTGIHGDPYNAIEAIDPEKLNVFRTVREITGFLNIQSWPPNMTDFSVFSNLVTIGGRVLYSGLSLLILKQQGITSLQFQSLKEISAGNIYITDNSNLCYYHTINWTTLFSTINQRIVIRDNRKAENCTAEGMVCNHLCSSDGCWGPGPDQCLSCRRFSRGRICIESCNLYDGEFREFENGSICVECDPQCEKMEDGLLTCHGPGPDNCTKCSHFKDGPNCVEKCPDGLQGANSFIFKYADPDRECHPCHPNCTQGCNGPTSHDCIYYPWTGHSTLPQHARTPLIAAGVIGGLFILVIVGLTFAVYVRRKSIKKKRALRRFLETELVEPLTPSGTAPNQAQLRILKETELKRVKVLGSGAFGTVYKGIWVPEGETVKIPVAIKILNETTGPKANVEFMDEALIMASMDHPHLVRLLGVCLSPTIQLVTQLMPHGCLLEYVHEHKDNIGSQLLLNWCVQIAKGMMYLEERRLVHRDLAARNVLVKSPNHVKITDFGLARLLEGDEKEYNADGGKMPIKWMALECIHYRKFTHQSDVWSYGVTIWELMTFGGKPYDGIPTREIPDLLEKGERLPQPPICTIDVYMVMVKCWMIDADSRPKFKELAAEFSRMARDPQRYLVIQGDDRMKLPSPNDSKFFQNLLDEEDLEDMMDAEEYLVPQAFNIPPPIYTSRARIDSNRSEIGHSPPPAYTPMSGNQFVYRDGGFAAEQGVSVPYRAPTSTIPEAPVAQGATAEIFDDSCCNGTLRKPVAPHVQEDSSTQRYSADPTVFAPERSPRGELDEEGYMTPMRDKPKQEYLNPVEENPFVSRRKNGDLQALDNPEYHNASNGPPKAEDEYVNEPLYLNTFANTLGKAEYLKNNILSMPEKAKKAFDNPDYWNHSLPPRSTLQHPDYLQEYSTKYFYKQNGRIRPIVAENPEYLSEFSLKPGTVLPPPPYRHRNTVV
Experiment [12] shares this target. As to conditions: at 10 µM.

The structures appear in SMILES notation.

For orientation: residual activity means the signal under treatment as a percentage of the control signal. As for `Cc1cc2ncc(-c3ccccc3)nc2cc1C`, the residual activity in experiment [1] was 92%; in experiment [2], 99%; in experiment [3] it was 93%; in experiment [4] it was 97%; in experiment [5] it was 98%; in [6], 106%. Moreover, the residual activity was 106% in experiment [7]; 103% in [8]; 106% (inactive) in experiment [9]; 125% in [10]; 99% in [11]; 105% in experiment [12].
